Assay [1] can be described thus: qHTS assay to identify small molecule agonists of the vitamin D receptor (VDR) signaling pathway - cell viability counter screen (AID 743224). Further: series mostly up to about 63 µM; nearly all actives have a fitted effect of over 50% in size. In short, it runs like this:
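Plated VDR-bla cells (4 h, 37C) received compound, incubated 16 h, then LiveBLAzer substrate 2 h RT; CellTiter-Glo added afterwards, luminescence read at 30 min.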

A short description of assay [2]: qHTS assay to identify small molecule antagonists of the vitamin D receptor (VDR) signaling pathway - cell viability counter screen (AID 743225). Further: nearly all actives have a fitted effect of over 50% in size. In short, it runs like this: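 VDR-UAS-bla HEK 293T cells were plated and incubated 4 h at 37C, then dosed with compound plus 3 nM (final) 1-alpha,25-dihydroxyvitamin D3 for 16 h. After the 2 h beta-lactamase read, viability in the same wells was read as CellTiter-Glo luminescence after 30 min at room temperature.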
(Quantitative high-throughput screening tests each substance at several concentrations.)

Assay [3] can be described thus: qHTS assay to identify small molecule agonists of the NFkB signaling pathway (AID 1159509; active means well fitted curve in the direction sought with a large enough effect in the signal ratio in the repeat runs, not every such curve was filed as active; the % refers to the signal ratio; further: series mostly up to about 61 µM). In short, it runs like this: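 After overnight attachment, reporter cells received test compounds, DMSO or positive controls and were incubated 5 hr at 37 C. FRET substrate was then added for 1.5 hr at room temperature before dual-emission fluorescence reading.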
A short description of assay [4]: qHTS assay to identify small molecule agonists of the NFkB signaling pathway - cell viability counter screen (AID 1159515; calls by dose curve; further: series mostly up to about 61 µM; nearly all actives have a fitted effect of over 55% in size). In short, it runs like this:
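Using the same wells as the NFkB reporter read, ME-180 NFkB-bla cells given compounds for 5 hr were assessed for viability via CellTiter-Glo, with luminescence taken after a 30 min room-temperature incubation.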

Assay [5] in a line: qHTS assay to identify small molecule agonists of the endoplasmic reticulum stress response signaling pathway (AID 1159516; active means well fitted activation curve with a large enough effect in the signal ratio in the repeat runs, not every such curve was filed as active; the % refers to the signal ratio). In short, it runs like this:
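An ESRE-bla HeLa cell assay: compounds were pin-transferred from DMSO onto overnight-plated cells and left 5 hr at 37 C. Substrate was then loaded for 2 hr at room temperature before reading fluorescence at 460 nm and 530 nm.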

Assay [6] is described as follows: qHTS assay to identify small molecule agonists of the endoplasmic reticulum stress response signaling pathway - cell viability counter screen (AID 1159517; calls by dose curve;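 further: HeLa cells carrying an ER stress response element beta-lactamase reporter; series mostly up to about 61 µM; nearly all actives have a fitted effect of over 50% in size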). In short, it runs like this:
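Luminescence readout: CellTiter-Glo, 30 min RT, same wells as the ESRE-bla reporter read. HeLa ESRE-bla, 1,500 cells/well, o/n 37 C; cpd 5 hr 37 C/5% CO2.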

A short description of assay [7]: qHTS assay to identify small molecule antagonists of the retinoid-related orphan receptor gamma (ROR-gamma) signaling pathway - cell viability counter screen (AID 1159520). Further: nearly all actives have a fitted effect of over 50% in size. In short, it runs like this: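 Tet-on ROR gamma CHO cells (1,000/well) were plated 4 hr, given compounds in DMSO for 2 hr at 37 C, then induced with 1 uM final doxycycline for 16 hr. Viability was read as ATP by CellTiter-Glo luminescence after 30 min.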

The target in assay [8] is Nuclear receptor ROR-gamma (Homo sapiens) (UniProt P51449). Put plainly: qHTS assay to identify small molecule antagonists of the retinoid-related orphan receptor gamma (ROR-gamma) signaling pathway (AID 1159521; further: nearly all actives have a fitted effect of over 50% in size; further: potency means the concentration at half of the fitted maximal effect). In short, it runs like this: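 Tet-on ROR-gamma CHO cells with ROR response element-luciferase reporter; compounds added 2 hr before 1 uM doxycycline induction, then 16 hr at 37 C. Antagonism scored as decreased ONE-Glo luminescence.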

A short description of assay [9]: qHTS assay to identify small molecule agonists of the AP-1 signaling pathway - cell viability counter screen (AID 1159525; calls by dose curve; further: nearly all actives have a fitted effect of over 55% in size). In short, it runs like this:
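ME-180 AP-1-bla, 2500 cells/well, Opti-MEM + 0.5% dialyzed FBS; overnight 37 °C; cpd 15-pt titration, 5 h 37 °C; CellTiter-Glo 30 min RT; luminescence read; normalised to TOAB and DMSO controls.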

Assay [10] addresses Retinoic acid receptor RXR-alpha (Homo sapiens) (UniProt P19793). Put plainly: qHTS assay to identify small molecule agonists of the RXR signaling pathway (AID 1159527; calls by dose curve; further: nearly all actives have a fitted effect of over 35% in size). In short, it runs like this: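 GeneBLAzer RXR-alpha-UAS-bla HEK 293T cells in 2% charcoal-stripped FBS medium were exposed to compounds for 16 hr at 37 C in agonist mode. Beta-lactamase reporter read as 460/530 nm FRET ratio after 2 hr substrate loading.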

A short description of assay [11]: qHTS assay to identify small molecule agonists of the RXR signaling pathway - cell viability counter screen (AID 1159529). In short, it runs like this:
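RXR-alpha-UAS-bla HEK 293T cells in medium with 2% charcoal-stripped FBS were pre-incubated 5 hr, then compound-treated 16 hr at 37 C. Viability was read by CellTiter-Glo luminescence in the same wells as the beta-lactamase assay, with tetraoctyl ammonium bromide as positive control.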

Assay [12] is described as follows: qHTS assay to identify small molecule antagonists of the retinoid acid receptor (RAR) signaling pathway - cell viability counter screen (AID 1159551). Further: nearly all actives have a fitted effect of over 35% in size. In short, it runs like this:
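Retinol-stimulated (1 uM final) C3RL4 cells, compound 6 h, 37 C; readout CellTiter-Glo luminescence (ATP) after 30 min RT incubation.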

A short description of assay [13]: qHTS assay to identify small molecule agonists of the retinoic acid receptor (RAR) signaling pathway (AID 1159553). In short, it runs like this:
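Reporter readout comes from luciferase under RARE control in C3RL4 cells; compound exposure lasts 6 hr at 37 C in 5% CO2, and luminescence is recorded following a 30 min room-temperature incubation with reagent.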

Assay [14] is described as follows: qHTS assay to identify small molecule agonists of the AP-1 signaling pathway (AID 1159526; calls by dose curve).
The nature of assay [15]: qHTS assay to identify small molecule antagonists of the retinoic acid receptor (RAR) signaling pathway (AID 1159552; further: nearly all actives have a fitted effect of over 50% in size). In short, it runs like this:
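Retinol signaling pathway inhibitors screened in C3RL4 RARE-luciferase reporter cells seeded overnight at 37 C, then compounds added with 1 uM (final) retinol as pathway substrate. After 6 hr at 37 C, luciferase luminescence read after 30 min at room temperature.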

Assay [16] is described as follows: qHTS assay to identify small molecule antagonists of the estrogen related receptor (ERR) signaling pathway - cell viability counter screen (AID 1224818).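 Further: series mostly up to about 46 µM; viability measured after 17.5 h of compound exposure.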 In short, it runs like this: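 After a 6 h pre-incubation, ERR cells were dosed by pin tool with compounds, positive/negative controls or DMSO alone. Following 17.5 h at 37 C and 30 min with CellTiter-Fluor, fluorescence was recorded.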

Assay [17] in a line: qHTS assay to identify small molecule antagonists of the estrogen related receptor signaling pathway with the pleiotropic PPARgamma coactivator (PGC) cell viability counter screen (AID 1224822; further: series mostly up to about 46 µM). In short, it runs like this: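 PGC/ERR cells were plated at 2,000 per well and allowed 6 h to settle before compound addition. Following 17.5 h at 37 C, CellTiter-Fluor reagent was added and fluorescence was read 30 min later.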

Structures are written as SMILES. Inconclusive results are not listed. Activity calls are given as the source filed them. Unless noted, the call rests on the fitted dose curve; in most records, active means well fitted curve in the direction sought with a large enough effect in the repeat runs; inconclusive means weak or mixed curves; inactive means no such curve, though single readings can be large; an effect the other way counts as inactive or inconclusive.

Sequence of Retinoic acid receptor RXR-alpha (Homo sapiens) (P19793 whole entry, looked up): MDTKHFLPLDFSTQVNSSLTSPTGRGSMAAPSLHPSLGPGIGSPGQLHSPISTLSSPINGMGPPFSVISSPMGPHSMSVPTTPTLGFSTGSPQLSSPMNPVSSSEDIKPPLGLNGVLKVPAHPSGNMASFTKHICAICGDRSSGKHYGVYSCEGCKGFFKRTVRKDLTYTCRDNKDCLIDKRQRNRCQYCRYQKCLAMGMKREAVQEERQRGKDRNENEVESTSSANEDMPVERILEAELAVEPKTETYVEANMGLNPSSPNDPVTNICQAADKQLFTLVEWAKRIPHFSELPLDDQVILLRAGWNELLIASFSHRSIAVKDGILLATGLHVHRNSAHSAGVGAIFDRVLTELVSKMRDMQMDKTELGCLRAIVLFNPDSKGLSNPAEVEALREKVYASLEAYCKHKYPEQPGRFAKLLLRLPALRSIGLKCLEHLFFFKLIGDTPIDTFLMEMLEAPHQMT

For `O=C1CN2CCOC2(c2ccccc2Cl)c2cc(Cl)ccc2N1` (stereo not drawn), the Potency result in assay [1], in [6], in assay [7], in assay [8], in [9] and in [10] was “inactive” in each case. The Potency entry in assay [11], in assay [12] and in [13] was “inactive” in each case. Also, the result in assay [2], in assay [3], in [4] and in [5] was inactive.
For the compound `CNC(=O)O/N=C(\C)SC`, the Potency result in [1], in [6], in assay [7], in assay [8], in [10] and in [11] was “inactive” in each case. The Potency result in assay [12] was “inactive”. In addition, the outcome in assay [3], in assay [4], in assay [5] and in [14] was inactive.
Consider `CC(C=O)Cc1ccc2c(c1)OCO2` (stereo not drawn), for which the Potency entry in [1], in [6], in assay [7], in [8], in assay [9] and in assay [10] was “inactive” throughout. The Potency result in [11], in assay [12], in assay [15] and in assay [13] was “inactive” each time. In addition, the outcome in [2], in assay [3], in assay [4] and in assay [5] was inactive.
On to `Nc1cc2c3c(c1)C(c1ccccc1)=N[C@@H](NC(=O)c1cccnc1)C(=O)N3CC2`, for which the Potency entry in assay [1], in assay [6], in assay [7], in [8], in [9] and in [11] was “inactive” each time. In addition, the Potency result in assay [12] was “inactive”. In addition, the outcome in [2], in [3], in assay [4], in assay [5] and in [14] was inactive.
In the case of `CCOP(=S)(OCC)SCSP(=S)(OCC)OCC`, the Potency result in [1], in assay [6], in assay [7], in assay [8], in assay [9] and in [12] was “inactive” throughout. Also, in [15], the Potency result is “inactive”. The compound was classed as inactive in assay [3], in assay [4] and in assay [5].
As for `CC(C(O)c1ccccc1)N(C)C/C=C/c1ccccc1` (stereo not drawn), the Potency result in [1], in assay [6], in assay [7], in assay [8], in assay [9] and in assay [12] was “inactive” throughout. The Potency entry in assay [15] and in assay [13] was “inactive” each time. Moreover, the call in [3], in [4] and in [5] was inactive.
Turning to `COC(=O)C1=CCCN(C)C1`, the Potency result in [1], in assay [6], in assay [7], in [8], in assay [9] and in assay [10] was “inactive” in each case. In addition, the Potency result in [11] and in assay [12] was “inactive” in each case. Also, the result in assay [2], in [3], in [4], in [5], in assay [16] and in [17] was inactive.
As for `CCC(C)n1c(=O)[nH]c(C)c(Br)c1=O` (stereo not drawn), the Potency entry in [1], in assay [6], in assay [7], in [8], in assay [10] and in assay [11] was “inactive” in each case. In [12], the Potency entry was “inactive”. Besides, the result in assay [2], in assay [3], in [4], in assay [5] and in assay [14] was inactive.
As for `c1cc2c(c(N3CCNCC3)c1)OCCO2`, the Potency result in [1], in assay [6], in assay [7], in assay [8], in assay [10] and in assay [11] was “inactive” throughout. The Potency result in assay [12] and in [13] was “inactive” each time. The compound was called inactive in assay [2], in assay [3], in assay [4], in [5] and in assay [14].
Regarding `OCCBr`, the Potency result in [1], in assay [6], in assay [7], in assay [8], in [10] and in [11] was “inactive” in each case. In [12], the Potency result was “inactive”. In addition, the compound was classed as inactive in [2], in [3], in assay [4], in assay [5] and in assay [14].
Turning to `CC1=C(C(=O)Nc2ccccc2)S(=O)(=O)CCO1`, the compound was classed as inactive in assay [3], in assay [4], in [5] and in assay [14]. For the same compound, the Potency entry in assay [6], in assay [7], in assay [11], in assay [12] and in [13] was “inactive” throughout. The Potency in assay [8] was 27.3 µM (active).
In the case of `COc1cccc(C(=O)NN(C(=O)c2cc(C)cc(C)c2)C(C)(C)C)c1C`, the Potency entry in [1], in assay [6], in assay [7], in assay [9], in assay [10] and in [11] was “inactive” throughout. The Potency result in assay [12], in assay [15] and in assay [13] was “inactive” in each case. The compound was classed as inactive in assay [3], in [4], in [5] and in assay [14].
As for `CC(C)CC#N`, the Potency result in assay [1], in [6], in assay [7], in assay [8], in assay [11] and in [12] was “inactive” throughout. Further, the Potency entry in assay [15] and in assay [13] was “inactive” each time. Moreover, the result in assay [2], in [3], in assay [4], in [5] and in [14] was inactive.
With `CCCCCCBr`, the Potency result in [1], in [6], in assay [7], in assay [9], in assay [10] and in assay [11] was “inactive” each time. For the same compound, the Potency entry in assay [12], in assay [15] and in assay [13] was “inactive” throughout. Besides, the outcome in [2], in assay [3], in assay [4], in assay [5] and in assay [14] was inactive.
`COC(=O)c1ccccc1S(=O)(=O)NC(=O)Nc1nc(C)cc(C)n1`: the Potency entry in [1], in assay [6], in assay [7], in assay [9], in assay [10] and in assay [11] was “inactive” in each case. Further, the Potency entry in assay [12], in assay [15] and in [13] was “inactive” each time. Also, the outcome in [2], in assay [3], in assay [4], in assay [5] and in [14] was inactive.
In the case of `O=C1OC(=O)C2C1C1(Cl)C(Cl)=C(Cl)C2(Cl)C1(Cl)Cl` (stereo not drawn), the Potency result in assay [1], in assay [6], in assay [7], in assay [9], in [10] and in assay [11] was “inactive” each time. In addition, the Potency result in assay [12] and in assay [13] was “inactive” each time. The compound was called inactive in assay [3], in assay [4], in [5] and in assay [14].
In the case of `COC(=O)c1ccccc1S(=O)(=O)NC(=O)N(C)c1nc(C)nc(OC)n1`, the Potency result in assay [1], in assay [6], in [7], in assay [9], in assay [10] and in [11] was “inactive” each time. Also, the Potency entry in [12] and in [13] was “inactive” in each case. Further, the outcome in assay [3], in assay [4], in assay [5] and in [14] was inactive.
With `CSc1ccc(C(=O)C(C)(C)N2CCOCC2)cc1`, the Potency entry in assay [1], in assay [6], in assay [7], in assay [9], in assay [10] and in [11] was “inactive” each time. In addition, the Potency result in assay [12] and in assay [13] was “inactive” each time. Besides, the compound was classed as inactive in assay [2], in assay [3], in assay [4], in assay [5] and in assay [14].

The record behind these values is PubChem BioAssay (Tox21).
